The panel holds about 83,000 compounds, 20% with a hit somewhere; the sample as a whole holds those more often.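 The endpoint reported here, percent growth, reads 100 for growth as untreated, 0 for no net growth and -100 for all cells dead.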 The source made the active and inactive calls. The calls were made as follows: active = growth percent below 10; inactive = the rest.
Assays:
Experiment in all cases: NCI-60 one-dose screen, 48 h (100 = growth as untreated, 0 = no growth, -100 = all killed)
Details in all cases: 10 µM unless noted
T-47D breast = tested on: T-47D breast
BT-549 breast = tested on: BT-549 breast
MDA-MB-435 melanoma = tested on: MDA-MB-435 melanoma
SW-620 colon = tested on: SW-620 colon
MCF7 breast = tested on: MCF7 breast
HCT-116 colon = tested on: HCT-116 colon
HCC-2998 colon = tested on: HCC-2998 colon
KM12 colon = tested on: KM12 colon

Measured: growth

COc1cc(C2=C(c3cn(C)c4ccccc34)COC2=O)cc(OC)c1OC
active: MDA-MB-435 melanoma -59.5% | HCT-116 colon 1.75% | HCC-2998 colon 0.901%
inactive: T-47D breast 22.6% | BT-549 breast 16.7% | SW-620 colon 13.7% | MCF7 breast 14.8% | KM12 colon 13.2%

Cn1ccnc1C(=O)/C=C/c1ccc(CC(=O)Nc2ccc(Cl)cc2)cc1
inactive: BT-549 breast 17.6% | MDA-MB-435 melanoma 17.6% | MCF7 breast 25.5% | HCC-2998 colon 30.3%
active: T-47D breast 2.07% | SW-620 colon 7.1% | HCT-116 colon 7.88% | KM12 colon 9.56%

COc1cc2c(c(OC)c1OC)-c1ccc(NNC(=S)N(Cc3cccc(C[N+](Cc4cccc(CNC56CC7CC(CC(C7)C5)C6)c4)(Cc4cccc(CNC56CC7CC(CC(C7)C5)C6)c4)Cc4cccc(CN(C(=S)NNc5ccc6c(cc5=O)[C@@H](NC(C)=O)CCc5cc(OC)c(OC)c(OC)c5-6)C56CC7CC(CC(C7)C5)C6)c4)c3)C34CC5CC(CC(C5)C3)C4)c(=O)cc1[C@@H](NC(C)=O)CC2 (stereo partly drawn)
active: BT-549 breast -4.6% | MDA-MB-435 melanoma -9.46% | SW-620 colon 3.6% | MCF7 breast -24.6% | HCT-116 colon -54.6% | HCC-2998 colon -58.4% | KM12 colon 4.25%
inactive: T-47D breast 51.8%

Cc1c(C(=O)NCCC(=O)NO)sc2ncnc(Nc3ccc(F)c(Cl)c3)c12
inactive: T-47D breast 107% | BT-549 breast 114% | MDA-MB-435 melanoma 102% | SW-620 colon 101% | MCF7 breast 95.2% | HCT-116 colon 107% | HCC-2998 colon 105% | KM12 colon 104%

N#Cc1c(-c2cccc([N+](=O)[O-])c2)nc(SCC(=O)c2ccc(Cl)cc2)[nH]c1=O
inactive: T-47D breast 105% | BT-549 breast 99.7% | MDA-MB-435 melanoma 100% | SW-620 colon 98.4% | MCF7 breast 105% | HCT-116 colon 105% | HCC-2998 colon 106% | KM12 colon 99.4%

COc1cccc(-c2cc(C(=O)Nc3ccc(/C=C/c4ccc(OC5CCN(C)CC5)cc4)cc3)ccc2OC)c1
inactive: T-47D breast 53% | BT-549 breast 23.1% | HCC-2998 colon 74.9%
active: MDA-MB-435 melanoma -77.4% | SW-620 colon -60.5% | MCF7 breast -34.9% | HCT-116 colon -93.4% | KM12 colon -72.8%

COc1cc2cc(CN3CCN(c4nccc(-c5ccc6ccccc6c5)n4)CC3)c(=O)[nH]c2cc1OC
active: SW-620 colon -55% | HCT-116 colon -25.4%
inactive: T-47D breast 81.5% | BT-549 breast 95.6% | MDA-MB-435 melanoma 91.1% | MCF7 breast 42.8% | HCC-2998 colon 101% | KM12 colon 83.4%

COc1cccc(-c2ccc3c(c2)NC(=O)/C3=C\c2ccc[nH]2)c1
active: MDA-MB-435 melanoma 8.7% | KM12 colon 9.35%
inactive: T-47D breast 13.6% | BT-549 breast 36.6% | SW-620 colon 25.1% | MCF7 breast 11.3% | HCT-116 colon 23.5% | HCC-2998 colon 25.4%

CCCOC(=O)N[C@H]1CCc2cc(OC)c(OC)c(OC)c2-c2ccc(SC)c(=O)cc21
active: MDA-MB-435 melanoma -40.4% | HCT-116 colon 7.65% | KM12 colon -11.3%
inactive: T-47D breast 39.3% | BT-549 breast 10.2% | SW-620 colon 18.4% | MCF7 breast 15.6% | HCC-2998 colon 23%

O=C1Nc2cc(-c3ccc(NC(=O)c4ccccc4)cc3)ccc2/C1=C/c1ccc[nH]1
active: MCF7 breast 8.35%
inactive: T-47D breast 35.7% | BT-549 breast 89.1% | MDA-MB-435 melanoma 99.5% | SW-620 colon 105% | HCT-116 colon 99.1% | HCC-2998 colon 99.8% | KM12 colon 68.7%

CNCCn1c(=O)c2cc(OC)c(OC)cc2c2ccc3cc4c(cc3c21)OCO4
active: T-47D breast 6.22% | BT-549 breast -19.8% | MDA-MB-435 melanoma -61% | SW-620 colon -47.4% | MCF7 breast 7.12% | HCT-116 colon 2.87% | HCC-2998 colon -51.6% | KM12 colon 3.17%

COc1ccc(-c2nc(S(=O)(=O)c3ccccc3)c(S(=O)CC(=O)N3CCC(C)CC3)o2)cc1 (stereo not drawn)
inactive: T-47D breast 15.6% | BT-549 breast 33.5% | MDA-MB-435 melanoma 57.2% | MCF7 breast 24.3% | HCC-2998 colon 90.6% | KM12 colon 68.1%
active: SW-620 colon 1.06% | HCT-116 colon -55.9%

N#Cc1c(NC(=O)NCc2ccccc2)sc2c1CCCC2
inactive: T-47D breast 40% | BT-549 breast 24.1% | SW-620 colon 24% | MCF7 breast 19.5% | HCT-116 colon 12.2% | HCC-2998 colon 22.4% | KM12 colon 20.5%
active: MDA-MB-435 melanoma -35.3%

COc1cccc(-c2nc3occn3c2-c2ccnc(NCCCNS(=O)(=O)c3ccc(C(F)(F)F)cc3)n2)c1
inactive: T-47D breast 39.1% | BT-549 breast 93.4% | MDA-MB-435 melanoma 76.3% | SW-620 colon 124% | MCF7 breast 79.8% | HCT-116 colon 83.9% | HCC-2998 colon 124% | KM12 colon 91.5%

COc1cc(C2C3=C(COC3=O)N(CCO)c3cc4c(cc32)CCC4)cc(OC)c1OC (stereo not drawn)
inactive: T-47D breast 54.1% | SW-620 colon 21.4%
active: BT-549 breast -9.83% | MDA-MB-435 melanoma -9.03% | MCF7 breast -16.2% | HCT-116 colon -35.3% | HCC-2998 colon -32.4% | KM12 colon -16.9%

CCCCC/C=C/C(C)=C/C1CC(C)C/C=C/CCC(O)C(OC(N)=O)CCC(C)CC(O)C(C)C(=O)O1 (stereo not drawn)
inactive: T-47D breast 91.6% | BT-549 breast 120% | MDA-MB-435 melanoma 50.6% | SW-620 colon 103% | MCF7 breast 86.5% | HCT-116 colon 94.1% | HCC-2998 colon 52.3% | KM12 colon 102%

COC(=O)C(CC=O)C(=O)C(=O)Nc1cccc(C(F)(F)F)c1 (stereo not drawn)
inactive: T-47D breast 77.4% | BT-549 breast 101% | MDA-MB-435 melanoma 107% | SW-620 colon 95.6% | MCF7 breast 104% | HCT-116 colon 90.1% | HCC-2998 colon 97% | KM12 colon 100%

N#C/C(=C\c1ccc(Cl)cc1)n1nnc2cc(F)c(F)cc21
inactive: T-47D breast 19.8% | BT-549 breast 11.7% | MCF7 breast 12% | HCC-2998 colon 16.8% | KM12 colon 16.2%
active: MDA-MB-435 melanoma 5.95% | SW-620 colon -15% | HCT-116 colon -11.6%

CC(=O)[C@@H]1CC[C@]2(C(N)=O)CC[C@]3(C)[C@H](CC[C@@H]4[C@@]5(C)CCCNC(C)(C)[C@@H]5CC[C@]43C)[C@@H]12
inactive: T-47D breast 93.9% | BT-549 breast 87.1% | MDA-MB-435 melanoma 83.9% | SW-620 colon 90.4% | MCF7 breast 72.1% | HCT-116 colon 65.1% | HCC-2998 colon 92% | KM12 colon 90.5%

Clc1ccc(-c2ccc(CNCC3CCNCC3)o2)c(-c2ccccc2)c1
active: T-47D breast -75.2% | BT-549 breast -5.56% | MDA-MB-435 melanoma -92% | SW-620 colon -85.9% | MCF7 breast -73.9% | HCT-116 colon -87.2% | HCC-2998 colon -77.6% | KM12 colon -84.2%

COc1cc2c3c(c4c5ccccc5[nH]c4c2c(OC)c1OC)C(=O)N(CCN1CCOCC1)C3=O
inactive: T-47D breast 66% | BT-549 breast 73.5% | MDA-MB-435 melanoma 73.9% | SW-620 colon 32.4% | MCF7 breast 32% | HCT-116 colon 19.7% | HCC-2998 colon 69.5% | KM12 colon 61%

COC(=O)CNC(=O)[C@]12CCC(C)(C)C[C@H]1C1=CC[C@@H]3[C@@]4(C)Cc5c([nH]c6ccccc56)C(C)(C)[C@@H]4CC[C@@]3(C)[C@]1(C)CC2
inactive: T-47D breast 57.1% | BT-549 breast 102% | MDA-MB-435 melanoma 97.8% | SW-620 colon 88.8% | MCF7 breast 79.9% | HCT-116 colon 95% | HCC-2998 colon 103% | KM12 colon 92.3%

C/C(=N\Nc1cc(C)nc2ccc(Br)cc12)c1ccc([N+](=O)[O-])cc1
inactive: T-47D breast 62% | BT-549 breast 105% | MDA-MB-435 melanoma 72.6% | SW-620 colon 49.3% | MCF7 breast 43.9% | HCT-116 colon 13.3% | HCC-2998 colon 55.8% | KM12 colon 75.5%

COc1cccc(/C=N/NC(=O)c2cnn3c2NC(c2ccccc2)C3)c1Oc1ccccc1 (stereo not drawn)
inactive: T-47D breast 79.8% | BT-549 breast 65.7% | SW-620 colon 65.6% | MCF7 breast 47.7% | HCT-116 colon 55.6% | HCC-2998 colon 91% | KM12 colon 51.8%
active: MDA-MB-435 melanoma 1.99%

CC1(C)CC(O)CCCCCCOc2c(CN)cccc2NC(=O)c2nc(cnc2N)-c2ccc(cc2)S1(=O)=O (stereo not drawn)
inactive: T-47D breast 66.2% | BT-549 breast 28.2% | MDA-MB-435 melanoma 20% | HCC-2998 colon 28.6%
active: SW-620 colon -6.55% | MCF7 breast -16% | HCT-116 colon -63.6% | KM12 colon -10.7%

COc1ccc(-c2[nH][nH]c(=O)c2-c2nc3ccccc3s2)cc1
inactive: T-47D breast 109% | BT-549 breast 97.6% | MDA-MB-435 melanoma 101% | SW-620 colon 101% | MCF7 breast 93.9% | HCT-116 colon 101% | HCC-2998 colon 99.6% | KM12 colon 101%

O=C(/C(=C\c1ccc([N+](=O)[O-])cc1)S(=O)Cc1ccc(F)cc1)c1ccc(F)cc1 (stereo not drawn)
inactive: T-47D breast 10.3% | BT-549 breast 74.6% | MDA-MB-435 melanoma 53.7% | MCF7 breast 16.4% | HCC-2998 colon 45.9% | KM12 colon 43.4%
active: SW-620 colon -33.5% | HCT-116 colon -20.5%

C[C@@H](Nc1ncnc2ccc(-c3cnc(N)nc3)cc12)c1ccc(F)cc1
inactive: T-47D breast 67.8% | BT-549 breast 69.3% | MDA-MB-435 melanoma 95.3% | SW-620 colon 95.8% | MCF7 breast 82.5% | HCT-116 colon 85.3% | HCC-2998 colon 87.1% | KM12 colon 98.7%

COc1cc2c(c(O)c1Br)C(=O)c1c(O)cc(C[C@H](C)O)cc1[C@H]2[C@H]1c2cc(C[C@H](C)O)cc(O)c2C(=O)c2c1cc(OC)c(Br)c2O
active: T-47D breast 8.03% | MDA-MB-435 melanoma 9.24% | MCF7 breast 8.05% | KM12 colon 9.13%
inactive: BT-549 breast 17.3% | SW-620 colon 18.2% | HCT-116 colon 10.1% | HCC-2998 colon 26%

O=C(CCN1CCCC1)Nc1ccc2c(NCCc3ccccc3)c3ccccc3nc2c1
active: T-47D breast 1.89% | BT-549 breast -15.3% | MDA-MB-435 melanoma -92.1% | SW-620 colon -44.9% | MCF7 breast -19.4% | HCT-116 colon -38.2% | HCC-2998 colon -56.8% | KM12 colon -15.6%

Cc1ccc(S(=O)(=O)NNC(=O)/C(=C\c2ccc(Cl)cc2)c2nc3ccccc3s2)cc1
inactive: T-47D breast 95% | BT-549 breast 106% | MDA-MB-435 melanoma 96.9% | SW-620 colon 93.6% | MCF7 breast 78.7% | HCT-116 colon 84.3% | HCC-2998 colon 103% | KM12 colon 96.6%

From PubChem BioAssay (NCI)
